This note sets out measurements from PubChem BioAssay (NCATS).

Assay [1] can be described thus: Primary qHTS for inhibitors of nuclear receptor binding SET domain protein 2 (NSD2) in an isogenic RCH-ACV NSD2 p.E1099K mutant (9B) (AID 1645876). Further: nearly all actives have a fitted effect of over 70% in size. Further: potency means the concentration at half of the fitted maximal effect. Particulars: RCH-ACV NSD2 E1099K (9B) viability, CellTiter-Glo, 72 h; series mostly up to 44.9 µM.
Assay [2] is described as follows: Primary qHTS for inhibitors of nuclear receptor binding SET domain protein 2 (NSD2) in an RCH-ACV wild type WT cells (2C) (AID 1645877). Further: nearly all actives have a fitted effect of over 70% in size. Further: potency means the concentration at half of the fitted maximal effect. Particulars: RCH-ACV (leukaemia line) NSD2 WT (2C) viability, CellTiter-Glo, 72 h; series mostly up to 44.9 µM.
In a further assay the test system is KB-3-1. The experiment in a line: Cytotoxic Profiling of Annotated Libraries Using Quantitative High-Throughput Screening (AID 1296008). Further: nearly all actives have a fitted effect of over 60% in size. Further: potency means the concentration at half of the fitted maximal effect. On max response: on the % scale 0 is the no-effect control and ±100 the full control effect. Particulars: Five cell lines viability, CellTiter-Glo ATP luminescence, 48-72 h; max response: stronger effect = lower value. The procedure, abridged: (§1)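 Cytotoxicity was measured as CellTiter-Glo ATP luminescence, read after 10 min at room temperature. Compound treatment of the cells lasted 48 or 72 hr at 37 degrees Celsius in a qHTS format.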

The test system of a further assay is HACAT. Put plainly: qHTS assay to identify novel small-molecules to repurpose for Merkel cell carcinoma treatment (AID 1296009). Further: nearly all actives have a fitted effect of over 60% in size. Particulars: MCC and control cell lines, CellTiter-Glo viability, 72 h; at 44.8 µM (top of the series) unless noted. The procedure, abridged: (§2)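 Cell viability, measured as CellTiter-Glo luminescence, was normalized between DMSO and no-cell wells. The cells had been exposed to 8- or 11-point compound dilutions for 72 hr at 37 degree celsius.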

A further assay deals with HeLa. Put plainly: Primary qHTS to identify gynecologic anti-cancer compounds using libraries of approved drugs and bioactive compounds (AID 1345084). Further: nearly all actives have a fitted effect of over 55% in size. Further: potency means the concentration at half of the fitted maximal effect. On activity change, negative = cytotoxicity: on the % scale 0 is the no-effect control and ±100 the full control effect. Particulars: Gynecologic cancer cell panel viability, ATPlite luminescence, 48 h; series mostly up to 57.5 µM. The procedure, abridged: (§3)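 Cells, 1,000 per well, plated 16 h, then exposed 48 h at 37 C to compounds. Viability by ATPlite luminescence after 15 min at room temperature.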

Assay [3] can be described thus: P-glycoprotein substrates identified in KB-8-5-11 adenocarcinoma cell line, qHTS therapeutic library screen (AID 1346987). Further: nearly all actives have a fitted effect of over 65% in size. Further: potency means the concentration at half of the fitted maximal effect. Particulars: KB-8-5-11 (P-gp overexpressing) viability, CellTiter-Glo, 72 h; series mostly up to 44.5 µM. The procedure, abridged: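 Luminescence from CellTiter-Glo, read 5 min after addition, quantified survival of KB-8-5-11 (P-gp-overexpressing) cells exposed to compounds for 72 h. AC50 was derived from concentration-response curves.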

In assay [4] the test system is Zika virus NS2B-NS3 protease (unlinked complex). The experiment in a line: Primary screen GU Rhodamine qHTS for Zika virus inhibitors: Unlinked NS2B-NS3 protease assay (AID 1347159). Further: nearly all actives have a fitted effect of over 60% in size. Further: potency means the concentration at half of the fitted maximal effect. Particulars: Recombinant ZIKV NS2B-NS3 protease, Rhodamine110 substrate fluorescence; series mostly up to 107 µM. The procedure, abridged:
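Percent inhibition came from the 15-min rise in Rhodamine110 fluorescence (1.5 microM substrate, ~15% conversion), normalized to no-inhibitor and no-enzyme wells and Hill-fitted. Unlinked protease, 25 nM, pH 8.0 Tris buffer; compounds up to 114 microM, 15-min preincubation.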

Another assay has as its system HEK293. Put plainly: Cytotoxic Profiling of Annotated Libraries Using Quantitative High-Throughput Screening (AID 1296008). Further: nearly all actives have a fitted effect of over 60% in size. Further: potency means the concentration at half of the fitted maximal effect. On max response: on the % scale 0 is the no-effect control and ±100 the full control effect. Particulars: Five cell lines viability, CellTiter-Glo ATP luminescence, 48-72 h; max response: stronger effect = lower value. The procedure, abridged: as §1
Assay [5] has as its target Cytochrome P450 2D6 (Homo sapiens) (UniProt P10635). Put plainly: Cytochrome P450 family 2 subfamily D member 6 (CYP2D6) small molecule antagonists: luciferase biochemical (cell-free) qHTS assay (AID 1645840; active means well fitted curve in the direction sought with a large enough effect in the repeat runs; an effect the other way counts as inactive or inconclusive; further: nearly all actives have a fitted effect of over 55% in size; further: potency means the concentration at half of the fitted maximal effect). Particulars: P450-Glo CYP2D6 enzyme, luciferin luminescence, 1 h; series mostly up to 57.4 µM. The procedure, abridged: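 P450-Glo CYP2D6 system: proluciferin substrate converted by enzyme to luciferin, read by luminescence proportional to activity. Enzyme-substrate mix with compound 10 min at room temperature, then NADPH regeneration 1 h before detection reagent.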

Assay [6] deals with Cytochrome P450 2C9 (Homo sapiens) (UniProt P11712). Put plainly: Cytochrome P450 family 2 subfamily C member 9 (CYP2C9) small molecule antagonists: luciferase biochemical (cell-free) qHTS assay (AID 1645842; active means well fitted curve in the direction sought with a large enough effect in the repeat runs; an effect the other way counts as inactive or inconclusive; further: nearly all actives have a fitted effect of over 55% in size; further: potency means the concentration at half of the fitted maximal effect). Particulars: P450-Glo CYP2C9 enzyme assay, luciferin luminescence; series mostly up to 57.4 µM. The procedure, abridged:
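P450-Glo CYP2C9 system: proluciferin substrate with enzyme in mix containing 0.4% BSA, 10 min at room temperature, then NADPH regeneration solution added and incubated 1 h at 37C. Detection reagent stopped reaction; luminescence read after 20 min as RLU.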

The next assay relates to SKOV3. Put plainly: Primary qHTS to identify gynecologic anti-cancer compounds using libraries of approved drugs and bioactive compounds (AID 1345084). Further: nearly all actives have a fitted effect of over 55% in size. Further: potency means the concentration at half of the fitted maximal effect. On activity change, negative = cytotoxicity: on the % scale 0 is the no-effect control and ±100 the full control effect. Particulars: Gynecologic cancer cell panel viability, ATPlite luminescence, 48 h; series mostly up to 57.5 µM. The procedure, abridged:
as §3

Assay [7] in a line: qHTS drug screen for cell cycle checkpoint inhibitors in PARPi-resistant BRCA-mutant ovarian cancer cell lines. (AID 1963452; calls by dose curve; further: potency means the concentration at half of the fitted maximal effect). Particulars: PEO1/OlaR viability, CellTiter-Glo luminescence, 96 h; for Z-AUC: stronger effect = lower value. The procedure, abridged: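 PEO1, PEO4 and PEO1/OlaR ovarian cancer cells, 600 per well, exposed 96 h at 37C to a dilution series. Viability read by CellTiter-Glo luminescence, normalized to DMSO and empty wells; activity summarized as Z-AUC.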

The subject of another assay is NIH3T3. Put plainly: qHTS assay to identify novel small-molecules to repurpose for Merkel cell carcinoma treatment (AID 1296009). Further: nearly all actives have a fitted effect of over 60% in size. Particulars: MCC and control cell lines, CellTiter-Glo viability, 72 h; at 44.8 µM (top of the series) unless noted. The procedure, abridged: as §2
Setting [8] is: measured here: PEO1 parental Z-AUC.

Inconclusive results are not listed. Calls of active or inactive are those of the source. Unless noted, the call rests on the fitted dose curve; in most records, active means well fitted curve in the direction sought with a large enough effect; inconclusive means small, poorly fitted or top-dose-only effect, or another doubt; inactive means no such curve, though single readings can be large; an effect the other way counts as inactive or inconclusive.

Sequence of Cytochrome P450 2C9 (Homo sapiens) (P11712 whole entry, looked up): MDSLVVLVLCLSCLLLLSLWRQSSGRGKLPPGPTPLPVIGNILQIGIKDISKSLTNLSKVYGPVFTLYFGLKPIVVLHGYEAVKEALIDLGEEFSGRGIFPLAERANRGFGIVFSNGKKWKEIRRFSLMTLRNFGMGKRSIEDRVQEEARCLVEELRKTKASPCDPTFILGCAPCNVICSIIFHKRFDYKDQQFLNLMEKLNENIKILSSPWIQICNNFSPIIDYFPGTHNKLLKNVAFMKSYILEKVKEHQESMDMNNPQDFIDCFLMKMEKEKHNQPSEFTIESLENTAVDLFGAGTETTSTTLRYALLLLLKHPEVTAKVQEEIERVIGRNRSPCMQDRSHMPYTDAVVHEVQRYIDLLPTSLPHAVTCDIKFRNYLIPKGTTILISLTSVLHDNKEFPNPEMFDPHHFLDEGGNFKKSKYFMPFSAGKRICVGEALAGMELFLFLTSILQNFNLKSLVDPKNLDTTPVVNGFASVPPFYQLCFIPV
Sequence of Cytochrome P450 2D6 (Homo sapiens) (P10635 whole entry, looked up): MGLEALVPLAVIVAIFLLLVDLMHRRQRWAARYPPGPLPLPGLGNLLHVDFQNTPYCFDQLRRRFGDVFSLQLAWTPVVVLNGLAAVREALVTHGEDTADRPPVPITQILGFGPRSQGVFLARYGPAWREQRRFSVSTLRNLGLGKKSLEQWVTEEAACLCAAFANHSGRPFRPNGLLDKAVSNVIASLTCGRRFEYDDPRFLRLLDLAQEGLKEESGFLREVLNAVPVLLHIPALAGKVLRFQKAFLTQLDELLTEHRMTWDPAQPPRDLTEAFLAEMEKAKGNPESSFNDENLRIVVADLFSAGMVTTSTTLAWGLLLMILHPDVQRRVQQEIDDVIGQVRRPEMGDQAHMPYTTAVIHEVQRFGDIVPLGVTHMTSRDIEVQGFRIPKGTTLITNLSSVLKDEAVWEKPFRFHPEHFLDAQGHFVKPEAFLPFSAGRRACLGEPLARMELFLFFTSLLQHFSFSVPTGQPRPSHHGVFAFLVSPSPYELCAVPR

On to `COc1ccc(CC2C(=O)NC(C)C(=O)N(C)C3Cc4ccc(cc4)Oc4cc(ccc4OC4OC(CO)C(O)C(O)C4O)CC(C(=O)NC(C)C(=O)NC(CCC(=O)O)C(=O)N2C)N(C)C3=O)cc1` (configuration not stated), for which the results for the Potency in assay [1] and in assay [2] were 5.48 µM (active) and 4880 nM (active), respectively. Also, in the assay on KB-3-1, the max response was -29.6% (inactive). Also, the outcome in the assay on HACAT was “inactive [at 9.27 µM]”. For the same compound, the activity change, negative = cytotoxicity with HeLa is -13.7% [at 11.6 µM] (inactive).
With `CC(C)=CCC[C@]1(C)C=Cc2c(O)c3c(c(CC=C(C)C)c2O1)O[C@]12C(=C[C@@H]4CC1C(C)(C)O[C@@]2(C/C=C(/C)C(=O)O)C4=O)C3=O`, the Potency in assay [3] is 4.11 µM (active); in assay [4] it was 2.82 µM (active); in assay [1] it was 0.578 µM (active); with HEK293, 731 nM (active); with HeLa, 5.01 µM (active).
For `CCCCCn1cc(C(=O)Cc2ccccc2OC)c2ccccc21`, the Potency entry (in [4]; in [5]; in the assay on SKOV3) was “inactive” throughout. The Potency in assay [6] is 1.9 µM (active).
Consider `COC1CC(OC2CCC3(C=O)C(CCC4C3CCC3(C)C(C5=CC(=O)OC5)CCC43O)C2)OC(C)C1O` (configuration not stated), for which the Potency in [3] was 0.178 µM (active); in assay [1], 0.0796 µM (active); in assay [2], 126 nM (active); in the assay with HEK293, 112 nM (active); with HeLa it was 0.224 µM (active); with SKOV3 it was 0.199 µM (active).
On to `C/C1=C/[C@@H](C)C/C=C/[C@H]2[C@@H]3O[C@]3(C)[C@@H](C)[C@H]3[C@H](Cc4c[nH]c5ccccc45)NC(=O)[C@]32C(=O)/C=C\C(=O)[C@@H]1O`, for which the Potency result (in assay [4]; in the assay with HeLa) was “inactive” in each case. The Potency is 3.99 µM (active) in assay [1], 502 nM (active) in assay [2] and 7960 nM (active) with KB-3-1.
For the compound `COc1ccc(C23CCC(=O)C=C2N(C)CC3)cc1OC` (configuration not stated), the Potency entry in assay [3], in assay [4] and in [1] was “inactive” in each case. The max response in the assay on HEK293 was -6.12% (inactive); in the assay with KB-3-1, -13% (inactive). Also, the Potency in the assay with SKOV3 was 25.1 µM (active).
Consider `CC(=O)OC[C@]12C[C@H](OC(C)=O)C(C)=C[C@H]1O[C@@H]1[C@H](O)[C@@H](O)[C@@]2(C)[C@]12CO2`, for which the Potency in assay [3] is 0.904 µM (active); in assay [1] it was 0.101 µM (active); in assay [2] it was 89.8 nM (active); in the assay on KB-3-1, 180 nM (active). Moreover, in [4], the Potency entry is “inactive”.
Consider `CCCCn1cc(C(=O)c2cccc3ccccc23)c2ccccc21`, for which the Potency entry in assay [3], in assay [4], in [5], in assay [6], in [1] and in assay [2] was “inactive” in each case. In addition, the Potency entry in the assay on HeLa and in the assay with SKOV3 was “inactive” each time. In addition, the max response in the assay with KB-3-1 is -16.1% (inactive). The compound was called inactive with HACAT.
For `COc1ccc(C(C)(C)C)cc1CN[C@H]1C2CCN(CC2)[C@H]1C(c1ccccc1)c1ccccc1`, the Potency in assay [3] is 18.4 µM (active); in assay [5] it was 2.68 µM (active); in [6], 26.8 µM (active); in [1], 6.49 µM (active); in assay [2], 6490 nM (active); in the assay on HEK293, 10300 nM (active). For the same compound, the Potency entry (in assay [4]; with HeLa; with SKOV3) was “inactive” in each case.
On to `CC[C@H]1/C=C\C=C/C[C@@H](C)[C@H](O)[C@@](C)(O)C(=O)[C@@H](C)[C@H](O)[C@@H](C)C(=O)[C@@H](C)[C@H](O)[C@@H](C)/C=C\C(=O)O[C@@H]2[C@H](C)[C@H](CC1)O[C@]1(CC[C@H](C)[C@H](C[C@@H](C)O)O1)[C@H]2C`, for which the figures for the Potency in [1] and in [2] were 0.742 µM (active) and 332 nM (active), respectively. The Z-AUC in [7] was 0.274 (inactive); in assay [7] (setting [8]), -2.84; in [7] (measured here: PEO4 Z-AUC), -2.81. The max response in the assay on HEK293 is -112% (inactive).
On to `Cc1sc2c(c1C)C(c1ccc(Cl)cc1)=N[C@@H](CC(=O)Nc1ccc(O)cc1)c1nnc(C)n1-2`, for which the Potency is 0.0615 µM (active) in assay [1], 69 nM (active) in assay [2], 390 nM (active) in the assay with HEK293 and 0.562 µM (active) with SKOV3. The Z-AUC in [7] was -0.583 (inactive); in assay [7] (setting [8]), -0.325; in [7] (measured here: PEO4 Z-AUC), -0.491. In addition, the outcome in the assay with HACAT is “inactive [at 9.27 µM]”.
On to `C/C(=C\c1csc(C)n1)[C@@H]1C[C@@H]2O[C@@H]2CCC[C@H](C)[C@H](O)[C@@H](C)C(=O)C(C)(C)[C@@H](O)CC(=O)O1`, for which the Potency in assay [3] is 0.0058 µM (active); in [1], 0.0372 µM (active); in assay [2], 26.3 nM (active); in assay [7] it was 8.7 nM (active); with HEK293 it was 6.5 nM (active); in the assay on KB-3-1, 8.2 nM (active). The Potency result in assay [4] is “inactive”. For the same compound, the Z-AUC is -2.45 in assay [7] (setting [8]) and -2.36 in assay [7] (measured here: PEO4 Z-AUC).
`C[C@]12CC[C@H](O[C@@H]3O[C@H](CO)[C@@H](O)[C@H](O)[C@H]3O)CC1CC[C@@H]1C2CC[C@]2(C)[C@@H](C3=CC(=O)OC3)CC[C@]12O` (some centres not stated): in assay [4], the Potency entry is “inactive”. The Potency in [1] is 2.52 µM (active); in [2] it was 3170 nM (active); in the assay with HEK293, 3170 nM (active); in the assay with HeLa, 10 µM (active); with SKOV3 it was 8.91 µM (active). In the assay on NIH3T3, the outcome was “inactive [at 17.4 µM]”.
With `CC(C)C(=O)O[C@H]1[C@@H]2[C@H](C)C(=O)O[C@@H]2C[C@@H](C)[C@@H]2C=CC(=O)[C@]21C`, the Potency in assay [3] was 16.1 µM (active); in assay [1] it was 3.58 µM (active); in assay [2], 2840 nM (active); in the assay on HEK293 it was 9040 nM (active). In addition, the Potency result in assay [4] was “inactive”.
As for `Cc1ccc(-n2nccn2)c(C(=O)N2CCN(c3nc4cc(Cl)ccc4o3)CCC2C)c1` (configuration not stated), the Potency entry (in [4]; with HeLa) was “inactive” each time. Besides, the values for the Potency in assay [5], in [6] and in [1] were 16.9 µM (active), 1.34 µM (active) and 16.3 µM (active), respectively. For the same compound, the result in the assay with HACAT and in the assay with NIH3T3 was inactive.
